Measured values from paper PMC11062922 (Nature Chemical Biology, 2023).
Like-named read-outs stand apart in the source and are kept apart here.

Tests used:
PLK4 = settings: read-out: apparent Kd, n = 1
PRKAA2 = settings: read-out: apparent Kd, n = 1

## Lestaurtinib
PLK4; compound concentrations:100 nM and 1000 nM (sheet 'Lestaurtinib' of Supplementary Table 1),run:Lestaurtinib_02768_R1,Plate:MR028
  potency estimated from few doses: 51.6 nM
PLK4; compound concentrations:100 nM and 1000 nM (sheet 'Lestaurtinib' of Supplementary Table 1),run:Lestaurtinib_02768_R2,Plate:MR028
  potency estimated from few doses: 61.6 nM
PLK4; compound concentrations:100 nM and 1000 nM (sheet 'Lestaurtinib' of Supplementary Table 1),run:Lestaurtinib_02768_R3,Plate:MR028
  potency estimated from few doses: 74.4 nM
PLK4; compound concentrations:100 nM and 1000 nM (sheet 'Lestaurtinib' of Supplementary Table 1),run:Lestaurtinib_02795_R1,Plate:MR022
  potency estimated from few doses: 55.3 nM
PLK4; compound concentrations:100 nM and 1000 nM (sheet 'Lestaurtinib' of Supplementary Table 1),run:Lestaurtinib_02795_R2,Plate:MR022
  potency estimated from few doses: 63.4 nM
PLK4; compound concentrations:100 nM and 1000 nM (sheet 'Lestaurtinib' of Supplementary Table 1),run:Lestaurtinib_02802_R1,Plate:MR029
  potency estimated from few doses: 73 nM
PLK4; compound concentrations:100 nM and 1000 nM (sheet 'Lestaurtinib' of Supplementary Table 1),run:Lestaurtinib_02802_R2,Plate:MR029
  potency estimated from few doses: 83.4 nM
PLK4; compound concentrations:100 nM and 1000 nM (sheet 'Lestaurtinib' of Supplementary Table 1),run:Lestaurtinib_02802_R3,Plate:MR029
  potency estimated from few doses: 32.3 nM
PLK4; compound concentrations:100 nM and 1000 nM (sheet 'Lestaurtinib' of Supplementary Table 1),run:Lestaurtinib_02896_R1,Plate:MR030
  potency estimated from few doses: 78.3 nM
PLK4; compound concentrations:100 nM and 1000 nM (sheet 'Lestaurtinib' of Supplementary Table 1),run:Lestaurtinib_02896_R3,Plate:MR030
  potency estimated from few doses: 80.6 nM
PLK4; compound concentrations:100 nM and 1000 nM (sheet 'Lestaurtinib' of Supplementary Table 1),run:Lestaurtinib_03172_R1,Plate:MR031
  potency estimated from few doses: 67.3 nM
PLK4; compound concentrations:100 nM and 1000 nM (sheet 'Lestaurtinib' of Supplementary Table 1),run:Lestaurtinib_03172_R3,Plate:MR031
  potency estimated from few doses: 72.8 nM
PLK4; compound concentrations:100 nM and 1000 nM (sheet 'Lestaurtinib' of Supplementary Table 1),run:Lestaurtinib_03252_R1,Plate:MR032
  potency estimated from few doses: 64.8 nM
PLK4; compound concentrations:100 nM and 1000 nM (sheet 'Lestaurtinib' of Supplementary Table 1),run:Lestaurtinib_03252_R2,Plate:MR032
  potency estimated from few doses: 23.9 nM
PLK4; compound concentrations:100 nM and 1000 nM (sheet 'Lestaurtinib' of Supplementary Table 1),run:Lestaurtinib_03260_R2,Plate:MR033
  potency estimated from few doses: 63.7 nM
PLK4; compound concentrations:100 nM and 1000 nM (sheet 'Lestaurtinib' of Supplementary Table 1),run:Lestaurtinib_03260_R3,Plate:MR033
  potency estimated from few doses: 78.5 nM
PRKAA2; compound concentrations:100 nM and 1000 nM (sheet 'Lestaurtinib' of Supplementary Table 1),run:Lestaurtinib_02339_R1,Plate:MR001
  potency estimated from few doses: 963 nM
PRKAA2; compound concentrations:100 nM and 1000 nM (sheet 'Lestaurtinib' of Supplementary Table 1),run:Lestaurtinib_02339_R3,Plate:MR001
  potency estimated from few doses: 953 nM
PRKAA2; compound concentrations:100 nM and 1000 nM (sheet 'Lestaurtinib' of Supplementary Table 1),run:Lestaurtinib_02364_R1,Plate:MR002
  potency estimated from few doses: 713 nM
PRKAA2; compound concentrations:100 nM and 1000 nM (sheet 'Lestaurtinib' of Supplementary Table 1),run:Lestaurtinib_02364_R2,Plate:MR002
  potency estimated from few doses: 541 nM
PRKAA2; compound concentrations:100 nM and 1000 nM (sheet 'Lestaurtinib' of Supplementary Table 1),run:Lestaurtinib_02364_R3,Plate:MR002
  potency estimated from few doses: 553 nM
PRKAA2; compound concentrations:100 nM and 1000 nM (sheet 'Lestaurtinib' of Supplementary Table 1),run:Lestaurtinib_02367_R1,Plate:MR003
  potency estimated from few doses: 1320 nM
PRKAA2; compound concentrations:100 nM and 1000 nM (sheet 'Lestaurtinib' of Supplementary Table 1),run:Lestaurtinib_02367_R3,Plate:MR003
  potency estimated from few doses: 892 nM
PRKAA2; compound concentrations:100 nM and 1000 nM (sheet 'Lestaurtinib' of Supplementary Table 1),run:Lestaurtinib_02381_R1,Plate:MR004
  potency estimated from few doses: 1400 nM
PRKAA2; compound concentrations:100 nM and 1000 nM (sheet 'Lestaurtinib' of Supplementary Table 1),run:Lestaurtinib_02381_R2,Plate:MR004
  potency estimated from few doses: 954 nM
PRKAA2; compound concentrations:100 nM and 1000 nM (sheet 'Lestaurtinib' of Supplementary Table 1),run:Lestaurtinib_02381_R3,Plate:MR004
  potency estimated from few doses: 761 nM
PRKAA2; compound concentrations:100 nM and 1000 nM (sheet 'Lestaurtinib' of Supplementary Table 1),run:Lestaurtinib_02407_R1,Plate:MR005
  potency estimated from few doses: 755 nM
PRKAA2; compound concentrations:100 nM and 1000 nM (sheet 'Lestaurtinib' of Supplementary Table 1),run:Lestaurtinib_02407_R3,Plate:MR005
  potency estimated from few doses: 722 nM
PRKAA2; compound concentrations:100 nM and 1000 nM (sheet 'Lestaurtinib' of Supplementary Table 1),run:Lestaurtinib_02422_R3,Plate:MR006
  potency estimated from few doses: 74.8 nM
PRKAA2; compound concentrations:100 nM and 1000 nM (sheet 'Lestaurtinib' of Supplementary Table 1),run:Lestaurtinib_02437_R2,Plate:MR007
  potency estimated from few doses: 616 nM
PRKAA2; compound concentrations:100 nM and 1000 nM (sheet 'Lestaurtinib' of Supplementary Table 1),run:Lestaurtinib_02437_R3,Plate:MR007
  potency estimated from few doses: 56.5 nM
PRKAA2; compound concentrations:100 nM and 1000 nM (sheet 'Lestaurtinib' of Supplementary Table 1),run:Lestaurtinib_02438_R1,Plate:MR008
  potency estimated from few doses: 857 nM
PRKAA2; compound concentrations:100 nM and 1000 nM (sheet 'Lestaurtinib' of Supplementary Table 1),run:Lestaurtinib_02443_R3,Plate:MR009
  potency estimated from few doses: 792 nM
PRKAA2; compound concentrations:100 nM and 1000 nM (sheet 'Lestaurtinib' of Supplementary Table 1),run:Lestaurtinib_02473_R1,Plate:MR010
  potency estimated from few doses: 730 nM
PRKAA2; compound concentrations:100 nM and 1000 nM (sheet 'Lestaurtinib' of Supplementary Table 1),run:Lestaurtinib_02473_R2,Plate:MR010
  potency estimated from few doses: 941 nM
PRKAA2; compound concentrations:100 nM and 1000 nM (sheet 'Lestaurtinib' of Supplementary Table 1),run:Lestaurtinib_02473_R3,Plate:MR010
  potency estimated from few doses: 799 nM
PRKAA2; compound concentrations:100 nM and 1000 nM (sheet 'Lestaurtinib' of Supplementary Table 1),run:Lestaurtinib_02482_R1,Plate:MR011
  potency estimated from few doses: 788 nM
PRKAA2; compound concentrations:100 nM and 1000 nM (sheet 'Lestaurtinib' of Supplementary Table 1),run:Lestaurtinib_02482_R2,Plate:MR011
  potency estimated from few doses: 508 nM
PRKAA2; compound concentrations:100 nM and 1000 nM (sheet 'Lestaurtinib' of Supplementary Table 1),run:Lestaurtinib_02482_R3,Plate:MR011
  potency estimated from few doses: 568 nM
PRKAA2; compound concentrations:100 nM and 1000 nM (sheet 'Lestaurtinib' of Supplementary Table 1),run:Lestaurtinib_02487_R1,Plate:MR012
  potency estimated from few doses: 422 nM
PRKAA2; compound concentrations:100 nM and 1000 nM (sheet 'Lestaurtinib' of Supplementary Table 1),run:Lestaurtinib_02487_R3,Plate:MR012
  potency estimated from few doses: 679 nM
PRKAA2; compound concentrations:100 nM and 1000 nM (sheet 'Lestaurtinib' of Supplementary Table 1),run:Lestaurtinib_02496_R1,Plate:MR013
  potency estimated from few doses: 702 nM
